The panel holds about 79,000 compounds, 15% with a hit somewhere; the sample as a whole holds those more often. Unmarked numbers belong to inactive results. Activity calls are given as the source filed them. Cut-off read from the data, not from the text of the source: active = growth inhibition above about 70%; inactive = the rest. Where a SMILES comes first, the peptide text is derived from it. [ ]: non-standard residue; d: D form. ξ: configuration not given here. ξPhe(4-N(CH2CH2Cl)2) = NC(Cc1ccc(N(CCCl)CCCl)cc1)C(=O)O; Aad = N[CH](CCCC(=O)O)C(=O)O
Tests used:
[1] = NCI Yeast Anticancer Drug Screen. Data for the rad50 strain (AID 155);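 note: 0% = growth of vehicle-only cultures of the same strain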; conditions: S. cerevisiae rad50 strain growth inhibition; at 50.0 µM; stronger effect = higher value
Outline: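 Genetically altered yeast (DNA repair pathway); compound treatment; growth inhibition vs vehicle ctrl.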

[2] = NCI Yeast Anticancer Drug Screen. Data for the mec2-1 strain (AID 157); conditions: S. cerevisiae mec2-1 strain, at 50.0 µM, stronger effect = higher value
Outline: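 mec2-1 yeast strain, carrying an alteration in DNA damage repair or cell cycle control, was exposed to compounds; growth inhibition was measured relative to vehicle-treated controls.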

[3] = NCI Yeast Anticancer Drug Screen. Data for the sgs1 mgt1 strain (AID 161);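 note: 0% = growth of cultures given vehicle only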; conditions: S. cerevisiae sgs1 mgt1 strain, at 50.0 µM, stronger effect = higher value
Outline: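 Compounds are added to genetically altered yeast, and growth is compared with cultures given vehicle alone to give percent inhibition.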

[4] = NCI Yeast Anticancer Drug Screen. Data for the cln2 rad14 strain (AID 165);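 note: 0% = growth equal to vehicle treated cultures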; conditions: S. cerevisiae cln2 rad14 strain, at 50.0 µM, stronger effect = higher value
Outline: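 Yeast carrying cln2 and rad14 alterations (cell cycle control and DNA damage repair) were exposed to compounds. Growth inhibition was measured against vehicle-treated controls.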

[5] = NCI Yeast Anticancer Drug Screen. Data for the bub3 strain (AID 167); conditions: S. cerevisiae bub3 mutant strain, at 50.0 µM, stronger effect = higher value
Outline: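 Yeast carrying a defined mutation is treated with each compound, and growth is compared with that of vehicle-exposed cells to give inhibition.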

[6] = NCI Yeast Anticancer Drug Screen. Data for the mlh1 rad18 strain (AID 175); conditions: S. cerevisiae mlh1 rad18 strain growth inhibition; at 50.0 µM; stronger effect = higher value
Outline: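 Growth inhibition of the yeast strain was measured after compound exposure and expressed relative to vehicle-treated controls. The strain carries defined defects in DNA damage repair.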

SMILES	growth inhibition [1]	growth inhibition [2]	growth inhibition [3]	growth inhibition [4]	growth inhibition [5]	growth inhibition [6]
NNN1CCN(N)CC1	11.1%	-12.2%	6.35%	-8.35%	17.1%	4.35%
N.N.N.N.N.N.[Br-].[Co+3]	-0.9%	7.7%	-34.2%	6.3%	-1.2%	22.6%
C[N+]1(C)C2CCC1CC(OC(=O)C(CO)c1ccccc1)C2 (stereo unspecified)	18.7%	-21.6%	-6%	-28.4%	-51.5%	-5.95%
CCN1C(=O)NC(=O)C(C)(N2CCCCC2)C1=O (stereo unspecified)	13.4%	5.3%	25.9%	15.2%	10.7%	28.7%
C=CCSc1nc2ccccc2c(=O)n1-c1cc(OC)c(Cl)cc1OC	9%	-20.9%	15.1%	8.45%	42.5%	-9.25%
Nc1cc(N=Nc2ccc([As](=O)(O)O)cc2)ccc1O	7.95%	13.4%	-5.2%	11%	16.6%	16.9%
O=C1NC(=S)NC(=O)C1=Cc1cc2c(cc1[N+](=O)[O-])OCO2	0.45%	-4.2%	4.4%	15.1%	7.95%	-7.8%
CCOC(=O)OC1(c2ccccc2)CCN(C)CC1	-12.2%	5.75%	-4.55%	34.3%	21.4%	21.4%
C/C=C/C(=O)[O-].C/C=C/C(=O)[O-].N.N.N.N.[Co+3].[O-][Cl+3]([O-])([O-])[O-]	0.2%	-2.7%	-7.2%	25.1%	7.3%	-3.5%
CC(=O)CC(C)=O.CC(=O)CC(C)=O.CC(=O)CC(C)=O.[Tb]	-0.8%	-7.7%	-3.95%	26.8%	-2.95%	-19.8%
COc1ccccc1-n1c(C)nc2ccccc2c1=O	-5%	-19.6%	6.2%	2.8%	19.7%	4.8%
O=C(O)/C=C/C(=O)O.[Ni]	-13.8%	-21.6%	-28.1%	-45.5%	0.35%	0.5%
CC(=O)Nc1cc([As](=O)(O)O)ccc1O	31.6%	14.3%	31.8%	-28.2%	9.85%	33.8%
C=C(CC(=O)O)C(=O)O	-2.25%	2.8%	-3.85%	6.2%	6.05%	4.9%
C[CH2][Pb]([CH2]C)([CH2]C)[N]1C(=O)c2c(Cl)c(Cl)c(Cl)c(Cl)c2C1=O	67.7%	34.5%	93.1% (active)	25.4%	33.8%	78.3% (active)
C/C=C/CC1(CC)C(=O)NC(=S)NC1=O	3.8%	7%	7.15%	9%	2.35%	13.6%
CCC1(CCC(C)C)C(=O)NC(=O)N(c2ccccc2)C1=O (stereo unspecified)	1.2%	-1.5%	-4.5%	7.2%	8.3%	-9.25%
S=C([S-])N1CCCCC1.S=C([S-])N1CCCCC1.[Zn]	79.5% (active)	73.3% (active)	96% (active)	22.9%	-3%	65%
Nc1ccc([N+](=O)[O-])cc1	-11.2%	2.8%	-14.9%	-6.55%	-14.7%	-1%
CNC(=O)c1[nH]cnc1/N=N/N(C)N	85.2% (active)	91.8% (active)	90.5% (active)	87.9% (active)	89% (active)	89.3% (active)
O=C(O)[C@H](O)[C@@H](O)C(=O)O.[Pb]	7.05%	-4.35%	-2.9%	-36.9%	6.85%	-9.2%

SMILES	growth inhibition [1]	growth inhibition [2]	growth inhibition [3]	growth inhibition [4]	growth inhibition [5]	growth inhibition [6]
CCOP(=S)(OCC)OP(=S)(OCC)OCC	-44.5%	-50.4%	-40.6%	-13.9%	-28.1%	-42.1%
O=C(CC(=O)C(F)(F)F)c1cccs1.O=C(CC(=O)C(F)(F)F)c1cccs1.O=C(CC(=O)C(F)(F)F)c1cccs1.[Gd]	29.8%	26.2%	26.9%	-3.25%	44%	15.9%
CCOC(=O)C(Cc1ccc(N(CCCl)CCCl)cc1)NC(=O)C(CCC(=O)O)NC(=O)C(Cc1ccc(O)cc1)NC(=O)C(CCCC(=O)O)NC(=O)C(N)Cc1ccc(O)cc1 (stereo unspecified) (H-Y[Aad]YE[ξPhe(4-N(CH2CH2Cl)2)]-OEt; configuration not given here)	7.7%	13.9%	-6.5%	14.8%	8.05%	30.3%
O=C(CC(=O)C(F)(F)F)c1ccco1.[Co]	-16.5%	-17.2%	-16.5%	-10.5%	-7.8%	3.55%
N#CCC(=O)[O][Sn]([c]1ccccc1)([c]1ccccc1)[c]1ccccc1	98% (active)	98.3% (active)	98.8% (active)	97.8% (active)	97.8% (active)	98.7% (active)
O=C(O)c1ccc(CI)cc1	-9.6%	-11.9%	6%	9%	15.2%	-16.9%
ClCCN(CCCl)c1cc(Cl)ccc1Oc1ccccc1	-35.8%	-4.3%	1.25%	-42%	18.9%	-1.55%
O=c1ccc2c(O)c3ccoc3cc2o1	-14.7%	-10%	5.7%	-5.05%	3.45%	-22.9%
CCOP(=O)(OCC)Oc1ccc(SC)cc1	-7.85%	-14.3%	-9.65%	-14.9%	12.9%	-14.8%
CN1CCC(O)(c2ccccc2)C(c2ccccc2)C1 (stereo unspecified)	0.25%	1.05%	-8.45%	0.4%	0.6%	-0.05%
O=[N+]([O-])c1ccc(SSC(Cl)(Cl)Cl)cc1	33%	94.2% (active)	93.5% (active)	13.4%	78.5% (active)	84.4% (active)
O=C(O)c1cccc(Cl)c1	31.6%	6%	19.1%	10.9%	25.9%	8.2%
NC(=O)C[CH2][Sn]([Cl])([Cl])[CH2]CC(N)=O	-5.65%	-5.5%	3.55%	5.3%	7.9%	-7%
COc1ccc([As]=O)cc1N (stereo unspecified)	4.8%	18.1%	8.75%	7.25%	-7.45%	-10.5%
Clc1ccc(-c2csc3cccc[n+]23)cc1	7.5%	4.35%	19.4%	24.1%	22.8%	19.3%
O=[N+]([O-])c1ccc(-n2nc3ccc4c(no[n+]4[O-])c3n2)cc1	-21.6%	23.5%	20.1%	16.6%	-15.6%	-25.6%
C1CCNCC1.COc1ccccc1C(=O)[CH-]C(=O)C(F)(F)F.COc1ccccc1C(=O)[CH-]C(=O)C(F)(F)F.COc1ccccc1C(=O)[CH-]C(=O)C(F)(F)F.COc1ccccc1C(=O)[CH-]C(=O)C(F)(F)F.[Eu+3]	56.3%	48.5%	48.9%	34.1%	29.8%	64.5%
O=[As]c1ccc2c(c1)NC(O)=CO2 (stereo unspecified)	21.9%	38.6%	20.7%	27.9%	20.4%	32.5%
CN(C)P(=O)(N(C)C)N1CCCCC1	-6.35%	-10.2%	0.3%	-22%	-23.6%	-4.3%
CN(C)C(=O)Sc1c(S(=O)(=O)F)ccc(Cl)c1Cl	22.4%	14.8%	10.3%	20.9%	6.15%	8.6%
